PubChem BioAssay AID1159580 (chemical genetic matrix, 2015)
“And” between values parts separate entries of the source, which are not always exact repeats. Equal values may be shown once. Hit rate of the full screen: of about 5,500 compounds, about 2,000 (36%) were called active. Another 18% or so got no clear call; they are omitted. Cut-off read from the data, not from the text of the source: active = normalized growth mostly below about 0.91 (no sharp cut-off); inconclusive = no clear call, values can overlap the other calls; inactive = mostly above about 0.92. The list shows a part of the results.

Experiment: chemical genetic growth profiling, strain panel (AID 1159580);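 note: tested at 20 µM; growth read once vehicle control cultures reached saturation at 30 °C; 1 = growth at the plate median or of vehicle wells; lower values mean less growth of the strain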
Settings: S. cerevisiae deletion strains, growth OD

Measured: normalized growth

O=C(CCc1ccc(O)cc1)c1c(O)cc(O)cc1O
inactive: locus YAL013W, strain DEP1, hits give low values 1.01 | locus YAL021C, strain ccr4, hits give low values 0.998 | locus YAL026C, strain drs2, hits give low values 1 | locus YAL030W, strain snc1, hits give low values 1.01 | locus YAL040C, strain CLN3, hits give low values 1.05 | locus YBL061C, strain skt5, hits give low values 1.02 | locus YBR009C, strain hhf1, hits give low values 0.992 | locus YBR021W, strain FUR4, hits give low values 1.03 | locus YBR023C, strain chs3, hits give low values 0.999 | locus YBR171W, strain sec66, hits give low values 1.02 | locus YBR229C, strain ROT2, hits give low values 0.991 | locus YBR231C, strain swc5, hits give low values 1.01 | locus YBR279W, strain paf1, hits give low values 1.01 | locus YCL011C, strain gbp2, hits give low values 1.02 | locus YCL016C, strain dcc1, hits give low values 1.01 | locus YCL029C, strain bik1, hits give low values 1 | locus YCL061C, strain MRC1 (second series), hits give low values 1.01 | locus YCL061C, strain MRC1, hits give low values 0.99 | locus YCL069W, strain vba3, hits give low values 1.02 | locus YCR088W, strain abp1, hits give low values 1.02 | locus YDL005C, strain med2, hits give low values 1.02 | locus YDL035C, strain GPR1, hits give low values 1.01 | locus YDL040C, strain nat1, hits give low values 0.997 | locus YDL074C, strain BRE1, hits give low values 0.987 | locus YDL101C, strain DUN1, hits give low values 1.01 | locus YDL134C, strain PPH21, hits give low values 1.01 | locus YDL185W, strain tfp1, hits give low values 1.01 | locus YDL192W, strain arf1, hits give low values 1.01 | locus YDR001C, strain nth1, hits give low values 1.02 | locus YDR069C, strain doa4, hits give low values 0.978 | locus YDR101C, strain arx1, hits give low values 1.02 | locus YDR137W, strain rgp1, hits give low values 1.11 | locus YDR150W, strain NUM1, hits give low values 1 and 0.988 | locus YDR159W, strain sac3, hits give low values 1.04 | locus YDR162C, strain NBP2, hits give low values 0.989 | locus YDR195W, strain ref2 1 | locus YDR297W, strain sur2, hits give low values 1 | locus YDR318W, strain mcm21, hits give low values 1.04 | locus YDR334W, strain swr1, hits give low values 1 | locus YDR335W, strain msn5, hits give low values 1.01 | locus YDR363W, strain ESC2, hits give low values 0.977 | locus YDR388W, hits give low values 1.01 | locus YDR392W, strain spt3, hits give low values 1 | locus YDR502C, strain sam2, hits give low values 0.994 | locus YEL003W, strain gim4, hits give low values 1.01 | locus YEL037C, strain rad23, hits give low values 1 | locus YEL061C, strain CIN8 (second series), hits give low values 1.02 | locus YEL061C, strain CIN8, hits give low values 0.997 | locus YER002W, strain NOP16, hits give low values 1.02 | locus YER015W, strain faa2, hits give low values 1 | locus YER016W, strain bim1, hits give low values 1.01 | locus YER110C, hits give low values 1.01 | locus YER111C, strain swi4, hits give low values 1.01 | locus YER155C, strain BEM2 (second series), hits give low values 1 | locus YER155C, strain BEM2, hits give low values 1.01 | locus YER167W, strain BCK2, hits give low values 1.02 | locus YFR010W, strain ubp6, hits give low values 0.992 | locus YGL078C, strain dbp3, hits give low values 1.01 | locus YGL086W, strain mad1, hits give low values 1.01 | locus YGL167C, strain pmr1, hits give low values 1.01 | locus YGL173C, strain kem1, hits give low values 1.02 | locus YGL227W, strain vid30, hits give low values 1.02 | locus YGL240W, strain doc1, hits give low values 1.01 | locus YGL248W, strain PDE1, hits give low values 1 | locus YGL253W, strain hxk2, hits give low values 1.02 | locus YGR078C, strain PAC10, hits give low values 0.987 and 1.01 | locus YGR135W, strain pre9, hits give low values 0.998 | locus YGR229C, strain SMI1, hits give low values 0.979 | locus YHR013C, strain ard1, hits give low values 0.99 | locus YHR027C, strain rpn1, hits give low values 1.01 | locus YHR030C, strain SLT2, hits give low values 1 and 0.997 | locus YHR079C, strain IRE1 (second series), hits give low values 1 | locus YHR079C, strain IRE1, hits give low values 0.983 | locus YHR094C, strain hxt1, hits give low values 0.999 | locus YHR129C, strain ARP1, hits give low values 0.998 | locus YHR142W, strain chs7, hits give low values 1.01 | locus YHR200W, strain rpn10, hits give low values 1.02 | locus YIL066C, strain RNR3, hits give low values 1.01 | locus YIL073C, strain SPO22, hits give low values 1.1 | locus YIL125W, strain kgd1, hits give low values 1.03 | locus YIR030C, strain dcg1, hits give low values 1.01 | locus YJL092W, strain hpr5, hits give low values 1.01 | locus YJL095W, strain BCK1 (second series), hits give low values 1.01 | locus YJL095W, strain BCK1, hits give low values 0.994 and 0.99 | locus YJL115W, strain asf1, hits give low values 1.02 | locus YJL129C, strain trk1, hits give low values 1.05 | locus YJL134W, strain LCB3, hits give low values 1.01 | locus YJL154C, strain vps35, hits give low values 1.02 | locus YJL164C, strain tpk1, hits give low values 0.984 | locus YJL166W, strain qcr8, hits give low values 1.01 | locus YJL168C, strain set2, hits give low values 0.995 | locus YJL187C, strain SWE1 (second series), hits give low values 0.995 | locus YJL187C, strain SWE1, hits give low values 1.02 | locus YJR043C, strain POL32, hits give low values 0.997 | locus YJR066W, strain TOR1, hits give low values 0.948
